Experimental data published in PMC4336329 (PLoS ONE, 2015).
Hit rate of the full screen: of about 310,000 compounds, about 14,000 (4.5%) showed an effect of 50% or more. Effects have a minus sign here. Only a selection was taken, and strong results are over-represented in it overall.

What follows are compounds tested against human ether-à-go-go-related gene (hERG) potassium channel (human, UniProt Q12809) (assay: primary screen, population patch clamp on CHO cells stably expressing hERG; higher = less effect of the substance).
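Further: peak tail current of the secondary pulse compared with the same well before compound.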

human ether-à-go-go-related gene (hERG) potassium channel, sequence (Q12809 whole entry, looked up): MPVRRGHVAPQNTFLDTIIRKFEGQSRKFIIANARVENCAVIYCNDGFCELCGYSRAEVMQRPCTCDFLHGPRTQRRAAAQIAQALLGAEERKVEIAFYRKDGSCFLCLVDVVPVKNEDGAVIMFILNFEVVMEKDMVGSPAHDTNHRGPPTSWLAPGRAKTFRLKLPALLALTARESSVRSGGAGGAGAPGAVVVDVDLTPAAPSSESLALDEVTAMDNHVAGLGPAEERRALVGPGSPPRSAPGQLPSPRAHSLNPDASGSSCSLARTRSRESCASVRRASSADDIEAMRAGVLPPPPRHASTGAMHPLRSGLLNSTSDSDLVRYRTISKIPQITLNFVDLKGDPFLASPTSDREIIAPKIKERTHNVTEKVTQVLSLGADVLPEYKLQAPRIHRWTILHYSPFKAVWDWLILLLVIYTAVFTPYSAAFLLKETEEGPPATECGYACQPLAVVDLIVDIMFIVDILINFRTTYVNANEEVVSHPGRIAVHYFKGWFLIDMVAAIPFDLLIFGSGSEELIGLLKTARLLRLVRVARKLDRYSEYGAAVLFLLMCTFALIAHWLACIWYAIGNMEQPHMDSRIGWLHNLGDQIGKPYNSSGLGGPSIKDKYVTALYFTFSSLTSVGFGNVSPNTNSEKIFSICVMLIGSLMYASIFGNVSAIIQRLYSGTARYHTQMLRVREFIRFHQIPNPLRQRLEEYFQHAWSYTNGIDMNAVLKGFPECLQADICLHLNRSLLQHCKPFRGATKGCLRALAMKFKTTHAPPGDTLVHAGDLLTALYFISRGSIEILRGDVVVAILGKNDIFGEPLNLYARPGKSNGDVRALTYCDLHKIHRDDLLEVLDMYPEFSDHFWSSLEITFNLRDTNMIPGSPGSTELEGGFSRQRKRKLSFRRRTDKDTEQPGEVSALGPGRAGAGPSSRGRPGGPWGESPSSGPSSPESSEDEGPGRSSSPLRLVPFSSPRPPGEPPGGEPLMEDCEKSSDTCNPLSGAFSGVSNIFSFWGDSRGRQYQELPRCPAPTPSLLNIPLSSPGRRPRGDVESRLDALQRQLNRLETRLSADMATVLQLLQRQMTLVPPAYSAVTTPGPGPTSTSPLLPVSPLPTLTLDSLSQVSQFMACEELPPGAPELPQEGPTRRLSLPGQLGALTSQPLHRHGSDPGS

Row | Compound | hERG current change (%, negative = inhibition) at 10uM
1 | COC(=O)c1c(NC(C)=O)sc2c1CCN(Cc1ccccc1)C2.Cl | -9.29%
2 | Cc1cc(C)cc(NC(=O)c2ccc(CSc3nnnn3C)cc2)c1 | -24%
3 | CCNC(=O)CN(CCc1ccccc1)S(C)(=O)=O | 17.8%
4 | c1ccc2c(Nc3nc4c(s3)CCCC4)cccc2c1 | 2.23%
5 | COc1ccc(C(=O)NCc2nnc(SCC(=O)c3ccccc3)n2C)cc1OC | -18.2%
6 | COC(=O)c1cc2oc(C)cc2n1CC(=O)N(C)c1ccccc1 | 5.36%
7 | CC(=O)c1ccc(OCC(O)CN2CC(C)OC(C)C2)cc1.Cl (centres unmarked) | 8.19%
8 | CCn1cc(CN2CCC(C(=O)Nc3ccc(Oc4ccccc4)nc3)CC2)cn1 | -30.3%
9 | NC(=O)COc1ccc2oc(=O)cc(-c3cc4ccccc4o3)c2c1 | 7.27%
10 | CC(C)OP(=O)(OC(C)C)/C(C=O)=N\Nc1ccc([N+](=O)[O-])cc1 | -55.1%
11 | CN1CCN(c2nc(-c3ccccc3Cl)nc3ccccc23)CC1 | -73.8%
12 | O=C(CCN1C(=O)COc2ccccc21)NCCCN1CCN(c2ccc(F)cc2)CC1 | -63.7%
13 | CCc1nn(CC(=O)NCCCN(CC)Cc2ccccc2)c(=O)c2cc3sccc3n12 | -50.2%
14 | Cc1cc(C)c(S(=O)(=O)c2ccccc2)c(=O)[nH]1 | 20.6%
15 | Cl.Cn1c(=N)n(CC(O)c2cccs2)c2ccccc21 (centres unmarked) | -39.9%
16 | Cn1c(CN2CCN(C(=O)c3ccccc3)CC2)nc2cc([N+](=O)[O-])ccc21 | -67.3%
17 | CCn1cc(CN2CCC(n3nccc3NC(=O)C3CCCC3)CC2)c(C)n1 | -12.4%
18 | O=C(NC1CCN(Cc2ccccc2)CC1)C1CCN(S(=O)(=O)c2ccccc2)CC1 | -28.8%
19 | COc1cccc(OCC(=O)Nc2c3c(nn2-c2ccccc2)CS(=O)(=O)C3)c1 | -48.5%
20 | OCCC1CN(Cc2cc3ccccc3o2)CCN1Cc1ccc(F)cc1 (centres unmarked) | -11.8%
21 | COc1ccc(C)cc1NC(=O)NC1CCN(Cc2ccccc2)CC1 | -31.4%
22 | Cc1ccc(NC(=O)C(C)OC(=O)CCNS(=O)(=O)c2ccc(C)cc2)cc1 (centres unmarked) | -16.5%
23 | Cn1nc(C(C)(C)C)cc1NC(=O)Nc1ccc(F)cc1F | 5.93%
24 | CCOC(=O)CSc1nc2sc3c(c2c(=O)n1-c1ccc(OCC)cc1)CCN(C)C3 | -53.9%

Row | Compound | hERG current change (%, negative = inhibition) at 10uM
25 | CN(Cc1ccccc1)Cc1nc2c(c(=O)n(C)c(=O)n2C)n1Cc1ccc(Cl)cc1 | -30.1%
26 | N#Cc1c(-c2ccc(Cl)cc2)ccnc1N1CCOCC1 | 3.33%
27 | CC(C)Cn1c(N)c(C(=O)COC(=O)c2ccccc2Cl)c(=O)n(C)c1=O | -41.7%
28 | O=C(CN1CCN(Cc2ccccc2)CC1)N=Nc1c(O)[nH]c2ccccc12 | -65%
29 | Cc1ccc([N+](=O)[O-])cc1N=C(c1cccc([N+](=O)[O-])c1)N1CCOCC1 | -26%
30 | COc1ccc(CCN(C)C(=O)C2CCN(Cc3ccccc3)CC2)cc1OC.O=C(O)C(=O)O | 3.36%
31 | O=C(O)C(=O)O.OC(COCc1ccco1)CN1CCN(c2ccccc2)CC1 (centres unmarked) | -24.8%
32 | Cc1ccc(C(=O)NCCN(C)C)cc1C | 7.22%
33 | O=[N+]([O-])c1ccccc1-n1cnc2ccccc21 | -18.2%
34 | CC(=O)Nc1ccc(NC(=O)CSc2nnc(-c3cccs3)n2C)cc1 | -7.69%
35 | CC1CCN(S(=O)(=O)c2ccc(NC(=O)[C@@H]3CCCC[C@@H]3C(=O)O)cc2)CC1 | 9.64%
36 | Cc1ccc(NC(=O)COC(=O)COc2cccc3c2OC(C)(C)C3)c(C)c1 | 19.8%
37 | Cc1ccc(SCCNC(=O)/C=C/c2ccc(Cl)cc2)cc1 | -0.0121%
38 | COc1cccc(OC)c1C(=O)Nc1c(C(=O)N2CCN(c3ccccn3)CC2)oc2ccccc12 | -61.6%
39 | CCOc1ncccc1C(=O)N1CCN(c2cc(Cl)ccc2C)CC1 | -4.75%
40 | Cc1nc2c(c(=O)c3ccccc3n2C)c(=O)n1C1CCCCCC1 | -0.582%
41 | O=C(CC(c1ccccc1)c1cc(Br)ccc1O)NCCN1CCOCC1 (centres unmarked) | -34.7%
42 | COc1cccc(C2=NNC(=NCc3ccccc3)SC2)c1 | -42.6%
43 | CC(C)(C)OC(=O)N1CCC[C@H]1C(=O)Nc1ccc(Br)cc1 | 13.5%
44 | COc1ccccc1C1(O)CCN(CC(=O)Nc2nc(-c3ccccc3)cs2)CC1 | -56.8%
45 | O=C(c1oc(=O)c2ccccc2c1-c1ccccc1)N1CCC(O)CC1 | -11.6%
46 | Cc1ccc(N(Cc2ccccc2)C(=O)c2cccc(S(=O)(=O)N3CCOCC3)c2)cc1 | -74.5%
47 | CC(NCc1ccc(S(N)(=O)=O)cc1)C(=O)Nc1ccc([N+](=O)[O-])cc1Cl (centres unmarked) | -50.5%
